# Source: PubChem BioAssay (Tox21)
# Values without a mark were called inactive. Inconclusive results are not listed. Entries that show only a call come without a potency. Calls of active or inactive are those of the source. Unless noted, the call rests on the fitted dose curve; in most records, active means well fitted curve in the direction sought with a large enough effect in the repeat runs; inconclusive means weak or mixed curves; inactive means no such curve, though single readings can be large; an effect the other way counts as inactive or inconclusive.
# Experiments:
# [1] = qHTS RealTime-Glo MT Cell Viability Assay in HEK293 cells - 0 hour (AID 1224880); further: top concentration of the series differs between compounds; nearly all actives have a fitted effect of over 45% in size
# Method in brief: (§1)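 Kinetic, non-lysing viability readout. Seed HEK293 (600/well) with reagent, incubate 5 h at 37 C/5% CO2, pin 23 nL compound in DMSO, incubate at 37 C, read luminescence at 0, 8, 16, 24, 32, 40 h.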
# [2] = A CellTox Green Cytotoxicity Assay to monitor cytotoxicity in HEK293 cells - 32 hour (AID 1224881); further: nearly all actives have a fitted effect of over 40% in size; further: potency means the concentration at half of the fitted maximal effect
# Method in brief: (§2)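 Real-time, in one plate: 600 HEK293 cells/well with dead-cell DNA dye, pinned compound after 5 h, 37 C incubation over 40 h; viable cells give no appreciable fluorescence.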
# [3] = A CellTox Green Cytotoxicity Assay to monitor cytotoxicity in HepG2 cells - 0 hour (AID 1224882); further: nearly all actives have a fitted effect of over 35% in size
# Method in brief: (§3)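 Cytotoxicity was tracked as dead-cell DNA fluorescence in HepG2 cells treated with test compounds at 37 C; each time-point value comes from one kinetic series spanning 0, 8, 16, 24, 32 and 40 h.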
# [4] = A CellTox Green Cytotoxicity Assay to monitor cytotoxicity in HEK293 cells - 8 hour (AID 1224884); further: nearly all actives have a fitted effect of over 35% in size
# Method in brief: as §2
# [5] = qHTS RealTime-Glo MT Cell Viability Assay in HepG2 cells - 16 hour (AID 1224885); further: nearly all actives have a fitted effect of over 50% in size
# Method in brief: (§4)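 Viability was tracked continuously by NanoLuc luminescence from prosubstrate reduced by living HepG2 cells, at successive time points over 40 h of compound exposure. Cells with reagent were preincubated 5 h at 37 °C before compound addition.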
# [6] = qHTS RealTime-Glo MT Cell Viability Assay in HEK293 cells - 24 hour (AID 1224886); further: top concentration of the series differs between compounds; nearly all actives have a fitted effect of over 50% in size
# Method in brief: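 Viability tracked continuously by luminescence as live cells reduce a prosubstrate for NanoLuc; HEK293 cells preincubated 5 h, compound-treated at 37 C, and read at 0, 8, 16, 24, 32 and 40 h.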
# [7] = qHTS RealTime-Glo MT Cell Viability Assay in HEK293 cells - 8 hour (AID 1224887); further: top concentration of the series differs between compounds; nearly all actives have a fitted effect of over 50% in size
# Method in brief: as §1
# [8] = A CellTox Green Cytotoxicity Assay to monitor cytotoxicity in HEK293 cells - 16 hour (AID 1224888); further: nearly all actives have a fitted effect of over 35% in size
# Method in brief: as §2
# [9] = qHTS RealTime-Glo MT Cell Viability Assay in HepG2 cells - 0 hour (AID 1224889); further: nearly all actives have a fitted effect of over 50% in size
# Method in brief: as §4
# [10] = A CellTox Green Cytotoxicity Assay to monitor cytotoxicity in HepG2 cells - 8 hour (AID 1224890); further: nearly all actives have a fitted effect of over 45% in size
# Method in brief: as §3
# [11] = qHTS assay to identify small molecule antagonists of the estrogen receptor alpha (ER-alpha) signaling pathway using the BG1 cell line in the presence of 0.1 nM 17-beta-estradiol - cell viability counter screen (AID 1259241); further: nearly all actives have a fitted effect of over 40% in size; further: potency means the concentration at half of the fitted maximal effect
# Method in brief: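 Cells were plated and left 24 hr, compounds in DMSO were pinned in, 17beta-estradiol was added to 0.1 nM final, and after 22 hr CellTiter-Fluor reagent was added for 30 min before fluorescence was read.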
# [12] = qHTS assay to identify small molecule antagonists of the androgen receptor (AR) signaling pathway using the MDA cell line in the presence of 0.5 nM R1881 - cell viability counter screen (AID 1259242); further: nearly all actives have a fitted effect of over 45% in size
# Method in brief: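 Cells seeded at 3,000/well and allowed 5 hr at 37C, 0% CO2 before compound transfer and R1881 (0.5 nM final) addition; 16 hr later, live-cell protease fluorescence indicated cytotoxicity.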
# [13] = qHTS assay to identify small molecule HDAC inhibitors - cell viability counter screen (AID 1259365)
# Method in brief: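 Counter screen in wild-type HCT-116 cells: compounds dissolved in DMSO are pin-transferred onto overnight-plated cells and left 2hr at 37C. ATP-based CellTiter-Glo luminescence then measures viable cells.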
# [14] = qHTS assay to identify small molecule agonists of the sonic hedgehog signaling (Shh) pathway - cell viability counter screen (AID 1259366); further: nearly all actives have a fitted effect of over 50% in size
# Method in brief: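 Cells are plated at 2,000 per well and left 4hr at 37C, 5% CO2 before compound addition. After 23hr of treatment, CellTiter-Fluor reagent is added for 1hr at 37C and fluorescence is measured.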
# [15] = qHTS assay to identify small molecule antagonists of the sonic hedgehog signaling (Shh) pathway - cell viability counter screen (AID 1259367); further: nearly all actives have a fitted effect of over 55% in size
# Method in brief: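 Viability was read by CellTiter-Fluor fluorescence in the same wells, reagent added 23 hr into compound treatment and incubated 1 hr at 37C. The 3T3 Gli1-Luc reporter cells (2,000/well) received conditioned medium after compound and ran 24 hr.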
# [16] = target: Estrogen receptor (Homo sapiens) (UniProt P03372); assay: qHTS assay to identify small molecule antagonists of the estrogen receptor alpha (ER-alpha) signaling pathway using the BG1 cell line in the presence of 0.1 nM 17-beta-estradiol (AID 1259244); further: nearly all actives have a fitted effect of over 50% in size
# Method in brief: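 Luciferase signal from VM7Luc4E2 ERE-reporter cells, co-dosed with test compound and 0.1 nM final 17beta-estradiol for 22 h, read with ONE-Glo.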
# [17] = qHTS assay to identify small molecule HDAC inhibitors (AID 1259364); further: potency means the concentration at half of the fitted maximal effect;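 further: wild-type HCT-116 cells with endogenous class I/II HDAC activity; nearly all actives have a fitted effect of over 45% in size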
# Method in brief: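 HCT-116 wt cells, 1,500/well, overnight attach. Compounds (DMSO) 2 h, 37 °C. HDAC-Glo I/II, 30 min RT. Luminescence.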
# [18] = A CellTox Green Cytotoxicity Assay to monitor cytotoxicity in HepG2 cells - 32 hour (AID 1224883); further: nearly all actives have a fitted effect of over 50% in size
# Method in brief: as §3
# [19] = target: Androgen receptor (Homo sapiens) (UniProt P10275); assay: qHTS assay to identify small molecule antagonists of the androgen receptor (AR) signaling pathway using the MDA cell line in the presence of 0.5 nM R1881 (AID 1259243); further: nearly all actives have a fitted effect of over 50% in size
# Method in brief: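 Luminescence from an AR/GR-responsive MMTV-luciferase construct in MDA-kb2 breast carcinoma cells, read 30 min after ONE-Glo, following 16 hr co-treatment with compounds and 0.5 nM R1881.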
# [20] = qHTS assay to identify small molecule phospholipidosis (PLD) inducers (AID 1259344; active means well fitted curve in the direction sought with a large enough effect; an effect the other way counts as inactive or inconclusive)
# Method in brief: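 Phospholipid accumulation was scored by imaging: fixed, Hoechst-counterstained HepG2 cells stained with LipidTOX Red after 24 h compound exposure at 37 C. Read-outs were pit count and pit intensity per well or per cell, with amiodarone and DMSO controls.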
# Androgen receptor (Homo sapiens), sequence (P10275 whole entry, looked up): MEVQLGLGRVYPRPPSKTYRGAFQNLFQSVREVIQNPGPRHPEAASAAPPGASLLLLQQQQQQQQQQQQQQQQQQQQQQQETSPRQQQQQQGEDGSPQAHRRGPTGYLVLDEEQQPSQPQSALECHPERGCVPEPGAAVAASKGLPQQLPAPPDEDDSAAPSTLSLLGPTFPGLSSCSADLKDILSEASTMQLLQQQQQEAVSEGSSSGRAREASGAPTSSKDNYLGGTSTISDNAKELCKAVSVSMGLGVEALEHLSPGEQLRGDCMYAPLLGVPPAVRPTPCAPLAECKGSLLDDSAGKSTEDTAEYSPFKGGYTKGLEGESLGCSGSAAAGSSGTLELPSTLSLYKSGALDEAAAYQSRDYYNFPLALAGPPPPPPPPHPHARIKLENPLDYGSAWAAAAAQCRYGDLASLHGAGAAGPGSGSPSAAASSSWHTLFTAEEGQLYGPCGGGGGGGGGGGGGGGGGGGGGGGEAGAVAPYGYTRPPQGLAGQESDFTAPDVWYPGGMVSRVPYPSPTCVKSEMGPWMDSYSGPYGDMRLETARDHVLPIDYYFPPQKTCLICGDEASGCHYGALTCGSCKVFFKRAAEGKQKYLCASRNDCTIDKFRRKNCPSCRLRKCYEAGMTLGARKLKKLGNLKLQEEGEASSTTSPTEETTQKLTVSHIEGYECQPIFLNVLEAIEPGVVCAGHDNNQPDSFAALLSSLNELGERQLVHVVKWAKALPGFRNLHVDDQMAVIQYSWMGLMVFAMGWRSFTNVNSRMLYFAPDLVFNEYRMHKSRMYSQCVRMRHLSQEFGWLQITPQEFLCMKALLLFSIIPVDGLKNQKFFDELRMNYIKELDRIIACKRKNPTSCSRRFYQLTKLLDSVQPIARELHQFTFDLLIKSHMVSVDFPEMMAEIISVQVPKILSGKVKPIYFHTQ
# Estrogen receptor (Homo sapiens), sequence (P03372 whole entry, looked up): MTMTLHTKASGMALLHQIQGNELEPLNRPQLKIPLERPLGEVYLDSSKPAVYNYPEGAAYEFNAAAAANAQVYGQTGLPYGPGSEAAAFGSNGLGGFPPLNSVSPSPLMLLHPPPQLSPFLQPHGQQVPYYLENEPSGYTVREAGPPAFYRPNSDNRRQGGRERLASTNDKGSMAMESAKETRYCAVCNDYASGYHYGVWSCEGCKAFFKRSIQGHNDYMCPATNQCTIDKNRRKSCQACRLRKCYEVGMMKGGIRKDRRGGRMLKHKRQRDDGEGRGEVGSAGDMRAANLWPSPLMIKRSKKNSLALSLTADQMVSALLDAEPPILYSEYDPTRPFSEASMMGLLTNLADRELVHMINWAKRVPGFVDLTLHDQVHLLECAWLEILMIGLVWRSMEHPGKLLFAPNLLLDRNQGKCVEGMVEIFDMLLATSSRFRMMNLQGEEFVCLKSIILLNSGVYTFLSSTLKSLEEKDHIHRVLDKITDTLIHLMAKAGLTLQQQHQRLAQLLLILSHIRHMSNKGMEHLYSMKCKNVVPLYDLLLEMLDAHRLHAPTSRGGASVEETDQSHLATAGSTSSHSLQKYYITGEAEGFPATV
SMILES,outcome [1],Potency [2],Potency [3],Potency [4],outcome [5],Potency [6],Potency [7],Potency [8],Potency [9],Potency [10],Potency [11],outcome [12],outcome [13],Potency [14],Potency [15],Potency [16],Potency [17],Potency [18],Potency [19],outcome [20]
CC(=O)Nc1ccc(C)c(Cl)c1,inactive,inactive,inactive,inactive,inactive,inactive,inactive,inactive,inactive,inactive,inactive,inactive,inactive,inactive,inactive,–,–,–,–,–
O=C1CCN(c2ccccc2)N1,inactive,inactive,inactive,inactive,inactive,inactive,inactive,inactive,inactive,inactive,inactive,inactive,inactive,inactive,inactive,inactive,inactive,–,–,–
Nc1ccc(Oc2ccc(N)c(N)c2)cc1,inactive,inactive,inactive,inactive,–,–,–,inactive,–,inactive,48.6 µM (active),inactive,inactive,–,inactive,inactive,30.6 µM (active),–,–,–
Cc1cc(S(=O)(=O)O)c(N)cc1Cl,inactive,inactive,–,inactive,inactive,inactive,inactive,inactive,inactive,–,inactive,inactive,inactive,inactive,inactive,inactive,inactive,inactive,inactive,–
CCCCNc1ccc(C(=O)OCCN(CC)CC)cc1,inactive,inactive,inactive,inactive,inactive,–,inactive,inactive,–,inactive,inactive,inactive,inactive,inactive,inactive,inactive,inactive,–,–,–
CN1CCN(C2=Nc3ccccc3Oc3ccc(Cl)cc32)CC1,inactive,inactive,inactive,inactive,inactive,inactive,inactive,inactive,–,inactive,inactive,inactive,inactive,–,–,inactive,inactive,–,–,inactive
NC/C=C/C(=O)O,inactive,inactive,–,inactive,inactive,inactive,inactive,inactive,inactive,–,inactive,inactive,inactive,inactive,inactive,–,inactive,inactive,–,inactive
O=c1[nH]c(=O)n([C@H]2C[C@H](O)[C@@H](CO)O2)cc1C(F)(F)F,inactive,inactive,–,inactive,inactive,inactive,inactive,inactive,inactive,inactive,inactive,inactive,inactive,inactive,inactive,inactive,inactive,inactive,–,inactive
Clc1cccc(-c2cc(Cl)cc(Cl)c2)c1,inactive,42.1 µM (active),inactive,–,–,inactive,inactive,–,inactive,inactive,inactive,inactive,inactive,inactive,inactive,inactive,inactive,–,–,–
CC(C)C1=CC2=CC[C@@H]3[C@](C)(CCC[C@@]3(C)C(=O)O)[C@H]2CC1,inactive,inactive,–,inactive,inactive,inactive,inactive,inactive,inactive,inactive,inactive,inactive,inactive,inactive,inactive,inactive,inactive,inactive,–,inactive
Cc1c(C(=O)NCCO)[n+](=O)c2ccccc2n1[O-],inactive,inactive,inactive,inactive,inactive,inactive,inactive,inactive,–,inactive,inactive,inactive,inactive,inactive,inactive,–,–,–,inactive,inactive
CC(C)C[C@H](NC(=O)OCC1c2ccccc2-c2ccccc21)C(=O)O,inactive,inactive,inactive,inactive,inactive,inactive,inactive,inactive,–,inactive,inactive,inactive,inactive,inactive,inactive,–,inactive,–,–,–
O=C1C=CC(=O)O1,inactive,inactive,–,inactive,inactive,inactive,inactive,inactive,inactive,inactive,inactive,inactive,inactive,inactive,inactive,inactive,inactive,inactive,–,–
O=Cc1ccc(F)c(Br)c1,inactive,inactive,inactive,inactive,inactive,inactive,inactive,inactive,–,–,inactive,inactive,inactive,inactive,inactive,inactive,inactive,–,–,–
CC1(C)C(=O)N(Cl)C(=O)N1Br,inactive,inactive,–,inactive,inactive,inactive,inactive,inactive,inactive,inactive,inactive,inactive,inactive,inactive,inactive,–,inactive,inactive,–,–
CCCCCCC,inactive,inactive,inactive,–,inactive,inactive,inactive,inactive,inactive,–,inactive,inactive,inactive,inactive,inactive,inactive,–,–,–,–
Cc1ncc(CO)c(CN)c1O,inactive,inactive,–,inactive,inactive,inactive,inactive,inactive,inactive,inactive,inactive,inactive,inactive,inactive,inactive,inactive,inactive,inactive,inactive,inactive
